# Source: PubChem BioAssay (NCI)
# About 83,000 compounds went through this panel and 20% of them were active in at least one assay; those are over-represented in the sample as a whole.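 Compound tested at a single concentration for 48 hours in 96-well plates; a percent growth value below 10 was scored as active.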 Unmarked numbers belong to inactive results. Activity calls are given as the source filed them.
# Assays:
# Assay in all cases: NCI-60 one-dose screen, 48 h (100 = growth as untreated, 0 = no growth, -100 = all killed)
# Conditions in all cases: 10 µM unless noted
# NCI-H23 lung = test system: NCI-H23 lung
# NCI-H226 lung = test system: NCI-H226 lung
# NCI-H322M lung = test system: NCI-H322M lung
# HOP-62 NSCLC = test system: HOP-62 NSCLC
# NCI-H460 lung = test system: NCI-H460 lung
# HOP-92 NSCLC = test system: HOP-92 NSCLC
# NCI-H522 lung = test system: NCI-H522 lung
# A549/ATCC NSCLC = test system: A549/ATCC NSCLC
# 786-0 renal = test system: 786-0 renal
# COLO 205 colon = test system: COLO 205 colon
# DU-145 prostate = test system: DU-145 prostate
# K-562 leukemia = test system: K-562 leukemia
# MALME-3M melanoma = test system: MALME-3M melanoma
# MDA-MB-231 breast = test system: MDA-MB-231 breast
# RXF 393 renal = test system: RXF 393 renal
# SF-268 CNS = test system: SF-268 CNS
# SF-295 CNS = test system: SF-295 CNS
# SF-539 CNS = test system: SF-539 CNS
# UACC-257 melanoma = test system: UACC-257 melanoma
# M14 melanoma = test system: M14 melanoma
SMILES,growth (NCI-H23 lung),growth (NCI-H226 lung),growth (NCI-H322M lung),growth (HOP-62 NSCLC),growth (NCI-H460 lung),growth (HOP-92 NSCLC),growth (NCI-H522 lung),growth (A549/ATCC NSCLC),growth (786-0 renal),growth (COLO 205 colon),growth (DU-145 prostate),growth (K-562 leukemia),growth (MALME-3M melanoma),growth (MDA-MB-231 breast),growth (RXF 393 renal),growth (SF-268 CNS),growth (SF-295 CNS),growth (SF-539 CNS),growth (UACC-257 melanoma),growth (M14 melanoma)
CS(=O)(=O)c1ccc(-c2cnn3ccc(-c4cccc(S(=O)(=O)C5CC5)c4)nc23)cc1,56.8%,60.5%,57.9%,48.7%,43.7%,41.9%,31.5%,45%,61.3%,64.3%,61.7%,78%,50.2%,53%,22.2%,45.5%,56.9%,60.8%,58.3%,64.3%
CN(C)S(=O)(=O)c1cccc(C(=O)Nc2nc(-c3ccc(F)c(F)c3)cs2)c1,45.7%,46.7%,106%,99.5%,49.4%,67.1%,25.2%,60.1%,64.9%,103%,70.7%,39.4%,90.9%,69.4%,55.1%,88.9%,49.3%,66.4%,42.5%,60.8%
CCN1C(=O)N(CC)C2C1NN=c1s/c(=C\c3ccccc3F)c(=O)n12 (stereo not given),31.9%,48.5%,42.6%,35.1%,2.31% (active),40.3%,-8.42% (active),7.92% (active),20.6%,-9.98% (active),2.54% (active),8.14% (active),52.6%,15.2%,52%,44.6%,12.4%,-18.1% (active),53.1%,2.5% (active)
COc1ccc2c(c1)CC[C@H](O)/C2=C/c1cc(OC)c(OC)c(OC)c1,30.3%,40.8%,60.5%,34.9%,4.68% (active),5.25% (active),-19.2% (active),13.7%,16.1%,-48.8% (active),0.0757% (active),8.97% (active),64%,14.5%,15.5%,27.1%,8.44% (active),-5.68% (active),47.3%,6.27% (active)
O=C1c2ccccc2-c2c1c1c(=O)[nH]c3ccccc3c1n2Cc1ccccc1,63.1%,29.5%,58.4%,75.8%,58.9%,56.4%,35%,44.9%,39.7%,73.8%,79%,63.3%,14%,62%,25.2%,50.7%,60.3%,55.7%,74.9%,84.2%
O=C(/C=C/c1cn(-c2ccccc2)nc1-c1ccc(Cl)cc1)c1ccc(F)cc1,69.9%,85.8%,77.2%,102%,74%,99.2%,87.1%,79.7%,62.8%,93.4%,88.7%,57.7%,87.5%,65.6%,100%,83.4%,172%,96.6%,104%,79.3%
CC(C)C1=NOC(=O)C1=Cc1cn(-c2ccccc2)nc1-c1ccc(F)cc1,95.6%,93.7%,94.9%,90.1%,76.8%,89.8%,66.5%,81.4%,77.4%,94.4%,74%,29.2%,90.8%,98.1%,82.2%,91.2%,95.5%,89.6%,91%,67.4%
CC(C)c1ccc(C(=O)Nc2sc3c(c2C(N)=O)CCC(=O)C3)cc1,-7.38% (active),50.9%,69.4%,26.2%,1.37% (active),-32% (active),-55.8% (active),16.8%,19.7%,-43.6% (active),31.2%,1.14% (active),-23.8% (active),-54.4% (active),-7.12% (active),17.8%,-3.53% (active),-68.8% (active),-11.8% (active),-55.6% (active)
COc1ccc(/C=C/C(=O)c2cc3c(N)c(C(=O)Nc4cccc5ccccc45)sc3nc2C)cc1,85.1%,85%,95.8%,74.5%,75.9%,77.1%,26.1%,68.7%,46.4%,103%,84.5%,28.8%,64.7%,93%,63.4%,74.5%,54.4%,76.9%,65.2%,60%
O=C(Cn1cc(CSc2nc3ccccc3o2)nn1)Nc1ccc(F)cc1F,96%,86.2%,104%,114%,117%,114%,111%,113%,119%,127%,124%,107%,106%,112%,103%,115%,106%,106%,103%,108%
Nc1nc(-c2ccc(Cl)cc2)nc2c1sc(=S)n2-c1ccccc1,48.8%,49.4%,45.7%,28.9%,9.12% (active),-19.3% (active),56.4%,23.9%,-52.9% (active),64.4%,56.1%,41.1%,-15.9% (active),34.7%,-2.61% (active),40.7%,16.4%,-20.7% (active),59.9%,68.1%
N#Cc1nc(-c2ccc(F)cc2)oc1S(=O)(=O)N1CCCCC1,65.7%,79%,94.3%,102%,101%,78.9%,-14.8% (active),103%,86.4%,-13.2% (active),99%,7.64% (active),42.8%,78.1%,55.4%,106%,104%,72.6%,91.2%,68.7%
COc1cc(OCc2cccc(Br)c2C)cc(OC)c1C=O,75.7%,29.3%,92.6%,93.5%,75.8%,90.6%,62%,76.5%,79.4%,93.4%,91.3%,67%,114%,95.2%,75.1%,91.9%,86.7%,91.9%,83%,90.9%
CS(=O)(=O)Nc1cc(-c2ccc3ncnc(Nc4ccc5c(cnn5Cc5ccc(F)cc5)c4)c3c2)cnc1Cl,43.8%,66.8%,60.7%,43.5%,61.5%,-17.5% (active),43.7%,78.7%,48.3%,60.1%,62.1%,48.5%,-4.18% (active),32.9%,9.93% (active),14.9%,66.1%,27.5%,50%,36.8%
